Results reported in ChEMBL document CHEMBL3988442, “University of Dundee, Small-Polar-MMV Screening Library” (2021).
For part of these data: Potency and affinity values are given separately.

Tests used:
Design in all cases: scale not given: direction of the effect not stated beside the values
[1] = biological target: Protein translocase subunit SecA (Escherichia coli (strain K12)) (UniProt P10408); experiment: Assay to Identify E. coli SecA ATPase Inhibitors; assay type: functional; conditions: 30 µM
Sequence of Protein translocase subunit SecA (Escherichia coli (strain K12)) (P10408 whole entry): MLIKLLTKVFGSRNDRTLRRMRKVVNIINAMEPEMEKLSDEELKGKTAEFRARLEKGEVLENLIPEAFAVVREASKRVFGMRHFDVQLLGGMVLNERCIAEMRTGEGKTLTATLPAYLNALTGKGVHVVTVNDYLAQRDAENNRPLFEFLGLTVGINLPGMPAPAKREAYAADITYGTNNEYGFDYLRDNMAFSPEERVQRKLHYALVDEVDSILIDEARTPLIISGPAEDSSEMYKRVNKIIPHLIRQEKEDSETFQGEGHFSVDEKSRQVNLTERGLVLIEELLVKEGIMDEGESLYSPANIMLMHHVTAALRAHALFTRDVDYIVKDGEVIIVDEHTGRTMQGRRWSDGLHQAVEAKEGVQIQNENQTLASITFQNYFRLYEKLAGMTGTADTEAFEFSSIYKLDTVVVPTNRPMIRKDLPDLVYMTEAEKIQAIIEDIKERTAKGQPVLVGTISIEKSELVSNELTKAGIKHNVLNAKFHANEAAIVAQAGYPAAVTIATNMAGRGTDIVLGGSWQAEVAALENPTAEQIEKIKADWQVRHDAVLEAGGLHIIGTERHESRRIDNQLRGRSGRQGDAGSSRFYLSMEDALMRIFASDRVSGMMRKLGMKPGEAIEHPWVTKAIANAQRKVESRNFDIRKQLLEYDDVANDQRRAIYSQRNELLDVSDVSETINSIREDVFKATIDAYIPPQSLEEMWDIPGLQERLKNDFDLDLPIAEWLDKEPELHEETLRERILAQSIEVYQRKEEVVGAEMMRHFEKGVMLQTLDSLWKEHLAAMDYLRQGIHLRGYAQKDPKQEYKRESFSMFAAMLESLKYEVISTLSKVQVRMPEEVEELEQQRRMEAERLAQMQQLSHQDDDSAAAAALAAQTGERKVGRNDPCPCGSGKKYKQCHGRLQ

[2] = biological target: T1, Ubiquitin-activating enzyme e1, putative (Leishmania donovani (strain BPK282A1)) (UniProt E9BSI1); experiment: Leishmania donovani Ubiquitin Activating Enzyme (LdE1); assay type: functional; conditions: 30 µM
T1 sequence (whole entry): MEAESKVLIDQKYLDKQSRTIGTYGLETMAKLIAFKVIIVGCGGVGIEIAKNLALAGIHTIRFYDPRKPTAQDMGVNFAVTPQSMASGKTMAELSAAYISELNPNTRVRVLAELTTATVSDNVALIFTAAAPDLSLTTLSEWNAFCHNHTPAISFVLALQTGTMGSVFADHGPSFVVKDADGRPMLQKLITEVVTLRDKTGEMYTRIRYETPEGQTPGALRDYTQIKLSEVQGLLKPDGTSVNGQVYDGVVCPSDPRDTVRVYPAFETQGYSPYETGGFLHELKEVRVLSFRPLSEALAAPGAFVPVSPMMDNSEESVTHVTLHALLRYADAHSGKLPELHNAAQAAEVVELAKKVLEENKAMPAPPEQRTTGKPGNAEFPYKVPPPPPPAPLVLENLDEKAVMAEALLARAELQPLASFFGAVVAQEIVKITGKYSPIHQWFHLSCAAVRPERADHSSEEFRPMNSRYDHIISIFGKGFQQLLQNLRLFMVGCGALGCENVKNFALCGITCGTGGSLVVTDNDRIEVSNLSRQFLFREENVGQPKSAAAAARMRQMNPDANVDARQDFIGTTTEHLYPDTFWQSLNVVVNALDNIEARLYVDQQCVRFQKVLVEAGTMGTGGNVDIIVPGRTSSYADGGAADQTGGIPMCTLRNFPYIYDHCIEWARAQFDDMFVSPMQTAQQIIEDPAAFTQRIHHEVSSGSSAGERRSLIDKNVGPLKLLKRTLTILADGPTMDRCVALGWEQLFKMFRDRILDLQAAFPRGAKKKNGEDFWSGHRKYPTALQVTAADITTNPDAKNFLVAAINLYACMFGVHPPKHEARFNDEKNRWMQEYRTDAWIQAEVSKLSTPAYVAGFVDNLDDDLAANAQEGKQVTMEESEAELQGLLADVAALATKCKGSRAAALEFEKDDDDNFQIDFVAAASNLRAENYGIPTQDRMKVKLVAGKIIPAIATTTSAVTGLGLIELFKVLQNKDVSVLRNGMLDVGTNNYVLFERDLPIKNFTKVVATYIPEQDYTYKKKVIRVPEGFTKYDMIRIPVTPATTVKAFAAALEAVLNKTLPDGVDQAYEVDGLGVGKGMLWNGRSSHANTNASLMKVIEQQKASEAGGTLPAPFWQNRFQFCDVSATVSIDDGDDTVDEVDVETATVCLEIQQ

[3] = biological target: AMP-activated protein kinase, AMPK (Homo sapiens) (UniProt P54646+O43741+P54619+Q9UGJ0+Q9Y478+Q13131+Q9UGI9); experiment: AMP-dependent Kinase enzyme assay. An in vitro enzyme assay that detects ADP turnover that is directly proportional to AMPK activity. This uses naive AMPK that is activated during the assay with MK-8722; assay type: functional; conditions: 30 µM
[4] = biological target: Sialic acid-binding Ig-like lectin 9 (Homo sapiens) (UniProt Q9Y336); experiment: Hs-Siglec9 ALPHAscreen SOP 20170721; conditions: 10 µM
Sequence of Sialic acid-binding Ig-like lectin 9 (Homo sapiens) (Q9Y336 whole entry): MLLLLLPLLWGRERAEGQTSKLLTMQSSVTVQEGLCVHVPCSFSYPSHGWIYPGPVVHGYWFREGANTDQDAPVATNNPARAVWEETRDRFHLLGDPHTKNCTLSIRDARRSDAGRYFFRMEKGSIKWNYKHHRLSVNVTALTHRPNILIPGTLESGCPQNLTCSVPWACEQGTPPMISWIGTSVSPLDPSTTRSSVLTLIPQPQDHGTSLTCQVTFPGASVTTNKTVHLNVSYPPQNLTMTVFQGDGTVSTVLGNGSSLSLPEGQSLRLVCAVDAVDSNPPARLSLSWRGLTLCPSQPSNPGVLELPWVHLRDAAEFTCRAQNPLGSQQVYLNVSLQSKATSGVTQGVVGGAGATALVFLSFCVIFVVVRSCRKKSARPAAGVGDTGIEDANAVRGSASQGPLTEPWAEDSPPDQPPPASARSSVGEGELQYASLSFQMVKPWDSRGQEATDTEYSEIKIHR

Trypanosoma cruzi = experiment: Trypanosoma cruzi phosphomannomutase and mannose-1-phosphate guanylyltransferase assay; assay type: functional; conditions: 10 µM
[5] = biological target: T2, Arginase-2, mitochondrial (Homo sapiens) (UniProt P78540); experiment: in vitro enzyme assay to detect the production of urea directly proportional to the activity of Arginase II; assay type: functional; conditions: 33.3 µM; also: in the data most compounds retested in dose-response had high values
T2 sequence (whole entry): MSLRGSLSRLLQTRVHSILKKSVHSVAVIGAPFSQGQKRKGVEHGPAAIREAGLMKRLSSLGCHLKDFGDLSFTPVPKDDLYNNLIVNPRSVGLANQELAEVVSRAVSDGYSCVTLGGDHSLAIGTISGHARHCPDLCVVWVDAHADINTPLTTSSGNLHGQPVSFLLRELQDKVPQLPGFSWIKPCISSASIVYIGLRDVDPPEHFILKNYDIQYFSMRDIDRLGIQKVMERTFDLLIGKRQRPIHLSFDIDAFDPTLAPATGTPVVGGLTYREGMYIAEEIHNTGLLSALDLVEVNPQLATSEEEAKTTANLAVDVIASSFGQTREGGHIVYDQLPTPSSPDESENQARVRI

[6] = biological target: T3, Proteasome subunit beta (Trypanosoma cruzi) (UniProt O96673); experiment: Trypanosoma cruzi proteasome chymotrypsin-like activity (TcProtChymo) assay.; also: in the data most compounds retested in dose-response had high values; assay type: functional; conditions: 9.37 µM
T3 sequence (whole entry): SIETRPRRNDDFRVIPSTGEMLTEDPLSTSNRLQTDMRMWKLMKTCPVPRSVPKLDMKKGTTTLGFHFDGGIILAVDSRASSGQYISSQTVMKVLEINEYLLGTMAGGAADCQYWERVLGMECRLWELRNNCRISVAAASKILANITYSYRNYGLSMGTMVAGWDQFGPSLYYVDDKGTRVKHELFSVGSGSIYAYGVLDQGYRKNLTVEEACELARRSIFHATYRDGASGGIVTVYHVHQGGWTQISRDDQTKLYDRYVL

Homo sapiens = organism: Homo sapiens; experiment: To identify inhibition of the IFN signalling (Jak-Stat) pathway via expression of an eGFP reporter gene under the control of an IFN-stimulated response element (ISRE) containing MxA promoter.; assay type: functional; conditions: 30 µM
[7] = biological target: T4, Tyrosyl-tRNA synthetase, putative (Trypanosoma cruzi (strain CL Brener)) (UniProt Q4DSP6); experiment: Trypanosoma cruzi tyrosyl tRNA synthetase (TcYRS) _High Tyrosine SOP; assay type: functional; conditions: 30 µM; also: in the data most compounds retested in dose-response had high values
T4 sequence (whole entry): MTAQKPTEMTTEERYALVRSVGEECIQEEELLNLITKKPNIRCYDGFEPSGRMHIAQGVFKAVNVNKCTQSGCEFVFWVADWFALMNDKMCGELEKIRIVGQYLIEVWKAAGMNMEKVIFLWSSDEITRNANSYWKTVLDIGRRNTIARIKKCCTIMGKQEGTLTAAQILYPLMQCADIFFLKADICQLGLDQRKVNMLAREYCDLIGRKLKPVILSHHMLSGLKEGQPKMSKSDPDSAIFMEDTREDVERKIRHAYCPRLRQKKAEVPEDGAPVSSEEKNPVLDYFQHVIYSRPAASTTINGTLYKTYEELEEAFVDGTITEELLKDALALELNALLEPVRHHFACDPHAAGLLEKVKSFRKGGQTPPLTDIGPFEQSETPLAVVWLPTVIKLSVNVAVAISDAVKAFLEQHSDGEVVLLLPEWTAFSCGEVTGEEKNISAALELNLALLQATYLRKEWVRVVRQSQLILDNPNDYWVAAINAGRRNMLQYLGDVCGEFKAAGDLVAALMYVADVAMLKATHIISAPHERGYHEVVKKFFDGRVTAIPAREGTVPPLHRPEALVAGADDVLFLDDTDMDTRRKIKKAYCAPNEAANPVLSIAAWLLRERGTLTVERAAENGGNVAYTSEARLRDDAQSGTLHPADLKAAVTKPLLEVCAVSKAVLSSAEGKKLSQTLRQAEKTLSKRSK

[8] = biological target: T4, Tyrosyl-tRNA synthetase, putative (Trypanosoma cruzi (strain CL Brener)); experiment: Trypanosoma cruzi tyrosyl tRNA synthetase (TcYRS) SOP; assay type: functional; conditions: 30 µM
[9] = biological target: Chromo domain-containing protein 1 (Saccharomyces cerevisiae (strain ATCC 204508 / S288c) (Baker's yeast)) (UniProt P32657); experiment: ScCHD-1 Enzyme Inhibition Assay; assay type: functional; conditions: 30 µM; also: in the data most compounds retested in dose-response had high values
Sequence of Chromo domain-containing protein 1 (Saccharomyces cerevisiae (strain ATCC 204508 / S288c) (Baker's yeast)) (P32657 whole entry, the tested form may be a part): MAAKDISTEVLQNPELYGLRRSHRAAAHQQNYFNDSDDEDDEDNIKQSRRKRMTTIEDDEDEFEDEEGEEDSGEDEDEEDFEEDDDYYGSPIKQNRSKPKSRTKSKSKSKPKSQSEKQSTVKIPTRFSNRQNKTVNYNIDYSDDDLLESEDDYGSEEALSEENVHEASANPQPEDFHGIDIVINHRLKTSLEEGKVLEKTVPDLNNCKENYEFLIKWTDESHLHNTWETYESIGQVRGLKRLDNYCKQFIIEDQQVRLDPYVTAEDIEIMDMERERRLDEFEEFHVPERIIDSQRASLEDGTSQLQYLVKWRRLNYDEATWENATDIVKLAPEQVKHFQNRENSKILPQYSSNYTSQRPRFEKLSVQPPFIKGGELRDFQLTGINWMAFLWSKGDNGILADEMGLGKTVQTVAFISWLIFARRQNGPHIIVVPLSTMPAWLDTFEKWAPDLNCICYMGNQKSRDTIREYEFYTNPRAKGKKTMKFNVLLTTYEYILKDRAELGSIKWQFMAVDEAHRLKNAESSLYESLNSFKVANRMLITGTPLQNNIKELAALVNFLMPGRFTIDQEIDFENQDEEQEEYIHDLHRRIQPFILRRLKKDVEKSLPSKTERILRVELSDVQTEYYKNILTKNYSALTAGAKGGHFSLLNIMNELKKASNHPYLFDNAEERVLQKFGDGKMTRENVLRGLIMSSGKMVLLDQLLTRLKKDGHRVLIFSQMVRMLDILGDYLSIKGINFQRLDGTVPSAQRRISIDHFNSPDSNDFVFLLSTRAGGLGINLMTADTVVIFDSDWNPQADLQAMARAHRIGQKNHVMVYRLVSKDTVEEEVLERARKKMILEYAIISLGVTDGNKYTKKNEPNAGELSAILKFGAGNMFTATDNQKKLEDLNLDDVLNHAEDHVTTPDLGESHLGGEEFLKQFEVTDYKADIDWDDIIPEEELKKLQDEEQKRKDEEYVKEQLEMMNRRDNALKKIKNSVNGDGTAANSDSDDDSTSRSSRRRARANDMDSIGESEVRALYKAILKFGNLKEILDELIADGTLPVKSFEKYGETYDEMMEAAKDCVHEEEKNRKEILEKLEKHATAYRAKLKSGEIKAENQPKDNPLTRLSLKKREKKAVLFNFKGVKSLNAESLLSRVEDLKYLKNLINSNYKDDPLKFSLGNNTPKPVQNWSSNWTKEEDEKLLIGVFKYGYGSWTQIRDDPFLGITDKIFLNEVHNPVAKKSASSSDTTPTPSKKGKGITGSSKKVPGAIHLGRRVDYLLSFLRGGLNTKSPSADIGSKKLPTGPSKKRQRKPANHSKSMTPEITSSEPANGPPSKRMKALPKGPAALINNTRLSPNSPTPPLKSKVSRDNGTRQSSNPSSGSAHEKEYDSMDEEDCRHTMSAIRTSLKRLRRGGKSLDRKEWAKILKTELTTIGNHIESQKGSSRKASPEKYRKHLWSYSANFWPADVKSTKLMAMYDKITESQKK

Row | SMILES | Percent Effect [1] | Percent Effect [2] | Percent Effect [3] | Percent Effect [4] | Percent Effect (Trypanosoma cruzi) | Percent Effect [5] | Percent Effect [6] | Percent Effect (Homo sapiens) | Percent Effect [7] | Percent Effect [8] | Percent Effect [9]
1 | Cc1nc(C)n(C2CCCN(C(=O)c3cnc[nH]3)C2)n1 (stereo unspecified) | -4.48% | -2.7% | -9.26% | 8.79% | -4.43% | 2% | -2.7% | 0.378% | -5.42% | 1.24% | 6.8%
2 | O=C1[C@H]2CN(CC3CC3)C[C@H]2CN1Cc1cccc(F)c1 | 1.22% | -56.8% | 4.89% | 3.99% | -0.0978% | -0.955% | 12.7% | -14.7% | 2.16% | 2.56% | 9.93%
3 | CCn1nc(C)c2ncnc(NCC(=O)N3CCOCC3)c21 | -1.89% | 9.33% | -3.08% | 10.4% | 2.55% | -8.28% | 14.4% | 30.3% | -28.6% | 5.13% | -9.1%
4 | CC(NC(=O)COc1ccc(F)cc1)c1nnc2n1CCCCC2 (stereo unspecified) | -3.7% | 16.2% | -13.2% | 13.2% | 5.19% | -8.02% | 0.36% | 0.906% | 4.43% | 18.5% | -14.6%
5 | CN1CC(=O)N(c2cnn(C)c2)CC12CCN(Cc1nccn1C)C2 (stereo unspecified) | -0.706% | 8.22% | 4.05% | 7.48% | -4.17% | -0.399% | 10.2% | 6.84% | 4.17% | 6.17% | -4.89%
6 | Cc1cnc(CN(C)C2CCN(CC(=O)N(C)c3nccs3)C2)o1 (stereo unspecified) | 2.75% | 17.7% | 3.25% | -2.38% | -8.4% | 0.76% | 13.2% | 40.8% | 1.48% | -3.8% | -6.37%
7 | N#Cc1ccc(CNCC(C(=O)N2CCOCC2)c2ccccc2)cc1 (stereo unspecified) | -2.65% | 10.4% | -4.88% | 7.63% | 2.06% | -75.9% | 4.16% | -2.22% | 4.3% | 13.6% | -3.12%
8 | O=C(C1CCOCC1)N1CCC2(CC1)CC(Oc1ccccc1)CO2 (stereo unspecified) | 0.293% | 8.22% | -6.45% | 5.89% | 0.595% | -5.59% | 7.28% | 14.1% | 6.25% | 16.1% | -0.343%
9 | CCCc1n[nH]c(C2CN(CCCOc3ccccc3)CCO2)n1 (stereo unspecified) | -5.86% | 1.27% | 7.41% | 1.64% | -1.74% | 1.5% | -1.03% | 2.3% | 4.17% | 7.59% | 13.9%
10 | CCOc1cc(C)nc(N2CCN(C(=O)c3ccnn3C)CC2)n1 | -1.84% | 5.41% | -0.273% | 4.02% | 3.62% | -3.51% | 4.67% | 2.75% | 3.96% | 18.3% | -3.83%
11 | O=C(NCCN1CCC(c2cccs2)CC1)c1ccccc1C(F)(F)F | -3.22% | 8.22% | 0.699% | 8.89% | 5.09% | 17.7% | 17.2% | 3.57% | 5.38% | 12.5% | -4.65%
12 | Cc1nc(N2CCCC2)nc2c1CN(C(C)C)CC2 | -5.79% | 21.3% | -1.49% | 4.47% | 3.28% | -51.8% | 1.71% | -7.95% | 6.25% | 17.5% | -11.2%
13 | N#CCCN(C(=O)CN1CCCC1c1ccsc1)c1ccccc1F (stereo unspecified) | -3.56% | -18.9% | -2.34% | -0.732% | -2.51% | -8.69% | -0.718% | 16.7% | 3.96% | 1.22% | 21.4%
14 | CCn1ncc(CN2CCc3c(nc(-c4cccnc4)[nH]c3=O)C2)c1C | -4.9% | 5.33% | 9.46% | 2.36% | 7.87% | 0.699% | 10.3% | 2.75% | 5.32% | 11.5% | -4.43%
15 | Cc1ccc([C@]2(O)CC[C@H]3CN(Cc4cc(C)c(O)c(C)c4)C[C@H]32)nc1 | -2.94% | 6.76% | 23.7% | 8.26% | -2.37% | -5.34% | 8.58% | 11.6% | 0% | 6.49% | -9.68%
16 | COc1c(C)cnc(CN2CCCCC2Cn2nc(C)nc2C)c1C (stereo unspecified) | 0.617% | 17.7% | -1.73% | -6.46% | 2.55% | 5.32% | 14.8% | 4.74% | 14.3% | 26.6% | -9.69%
17 | O=C(NCC1CC1)[C@H]1C[C@H]2OCC[C@H]2N(CCc2ccccc2)C1 | -3.05% | 2.7% | 0.431% | -3.87% | -5.96% | -1.59% | 16.4% | 0.915% | 2.16% | 5.13% | -1.91%
18 | O=C(Nc1ccccn1)N(CCO)Cc1ccsc1 | -2.18% | 10.5% | 4.91% | 14.4% | 0.564% | 0% | 11.2% | 9.82% | 8.33% | 17.1% | -3.38%
19 | COc1cc(CNC2CCc3nc(C)nn3C2)cc2c1OCCO2 (stereo unspecified) | -2.1% | 7.89% | -9.24% | 6.01% | 5.51% | 5.04% | 2.62% | -11.3% | 2.46% | 11.1% | -1.5%
20 | O=C(c1ccc(F)cc1)N1C[C@H]2CCC[C@@]2(COCc2ccccn2)C1 | -4.13% | 8.11% | -4.94% | 1.62% | 2.44% | 7.96% | 22% | -12.1% | 3.24% | 17.9% | 1.95%
21 | CC(C)c1nc(C2CCCN2CC(=O)N2CCNC2=O)no1 (stereo unspecified) | -3.33% | 2.63% | -0.208% | -4.56% | 5.26% | 1.15% | 1.34% | -5.94% | -0.49% | 4.88% | -10.2%
